Measurements reported in PubChem BioAssay (NCI).
This is part of a sample that, as a whole, favours compounds with a hit. Of some 83,000 tested, about 20% had one in any assay.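 Compound tested at a single concentration for 48 hours in 96-well plates; a percent growth value below 10 was scored as active.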 A number with no mark means an inactive call. Activity calls are given as the source filed them.

Key:
Test in all cases: NCI-60 one-dose screen, 48 h (100 = growth as untreated, 0 = no growth, -100 = all killed)
Conditions in all cases: 10 µM unless noted
SR leukemia = test system: SR leukemia
RPMI-8226 leukemia = test system: RPMI-8226 leukemia
OVCAR-8 ovarian = test system: OVCAR-8 ovarian
OVCAR-5 ovarian = test system: OVCAR-5 ovarian
OVCAR-4 ovarian = test system: OVCAR-4 ovarian
SK-OV-3 ovarian = test system: SK-OV-3 ovarian
IGROV1 ovarian = test system: IGROV1 ovarian
HS 578T breast = test system: HS 578T breast
NCI/ADR-RES ovarian = test system: NCI/ADR-RES ovarian
T-47D breast = test system: T-47D breast
BT-549 breast = test system: BT-549 breast
MDA-MB-435 melanoma = test system: MDA-MB-435 melanoma
SW-620 colon = test system: SW-620 colon
MCF7 breast = test system: MCF7 breast
HCT-116 colon = test system: HCT-116 colon
HCC-2998 colon = test system: HCC-2998 colon
KM12 colon = test system: KM12 colon
OVCAR-3 ovarian = test system: OVCAR-3 ovarian

Structure (SMILES) | growth (SR leukemia) | growth (RPMI-8226 leukemia) | growth (OVCAR-8 ovarian) | growth (OVCAR-5 ovarian) | growth (OVCAR-4 ovarian) | growth (SK-OV-3 ovarian) | growth (IGROV1 ovarian) [%] | growth (HS 578T breast) | growth (NCI/ADR-RES ovarian) | growth (T-47D breast) | growth (BT-549 breast) | growth (MDA-MB-435 melanoma) | growth (SW-620 colon) | growth (MCF7 breast) | growth (HCT-116 colon) | growth (HCC-2998 colon) | growth (KM12 colon) | growth (OVCAR-3 ovarian)
Clc1nc(-c2cccnc2)nc2sc3c(c12)CCCCCC3 | 87.6% | 96.9% | 103% | 102% | 97.1% | 102% | 107 | 109% | 106% | 95.4% | 99.8% | 97.3% | 106% | 92.7% | 97.1% | 107% | 116% | –
COc1cc(C(=O)OCCCCCCCCCCC[P+](c2ccccc2)(c2ccccc2)c2ccccc2)ccc1O | -58.7% (active) | -9.32% (active) | -62% (active) | 22.6% | -11.2% (active) | -1.8% (active) | 11.6 | -13.3% (active) | 50.6% | -43.1% (active) | -60.8% (active) | -46.7% (active) | -0.568% (active) | -40.8% (active) | -33.6% (active) | 19.3% | -80.6% (active) | –
COc1cccc(NC(=O)Cn2cc3c(=O)oc4ccccc4c3n2)c1 | 110% | 97.9% | 112% | 113% | 92.8% | 113% | 97.1 | 104% | – | – | 94.5% | 88.1% | 103% | 88.1% | 99.5% | 110% | 100% | –
COc1cc(CCn2nnc3c(Nc4ccc(N5CCOCC5)cc4)ncnc32)cc(OC)c1 | 64.2% | 72.8% | 109% | 95.3% | 91.1% | 112% | 110 | 91.2% | – | – | – | 68.2% | 90.8% | 102% | 101% | – | 81.6% | –
Cc1cc(C)c(NC(=O)c2sc3nc4c(cc3c2N)CN(Cc2ccccc2)CC4)c(C)c1 | 10.1% | 20.9% | 46.6% | 57.1% | 31.6% | 23.9% | 24.1 | 21% | 18.5% | 27.4% | 52.2% | -18.6% (active) | 23.7% | 17.6% | 22.6% | 62.3% | 19.4% | –
COc1ccc(/C=C/C(=O)c2cc(OC)c(OC)c(OC)c2)cc1OCc1cn(Cc2ccc(F)cc2)nn1 | 3.34% (active) | 1.66% (active) | 15% | 50.4% | 43.4% | 76.6% | 85.9 | 82.6% | 16.5% | 50.4% | 25.7% | 5.55% (active) | 15.4% | 13% | 15% | 101% | 6.55% (active) | –
COc1cccc(NC(=O)c2sc3nc4c(cc3c2N)CCCC4)c1 | 14.3% | -4.6% (active) | 25.8% | 38.6% | 72.1% | 28.7% | 37.1 | – | -12.1% (active) | 41.5% | 66.7% | -40.2% (active) | 32.1% | 13.2% | 20.7% | 24.4% | 23.1% | –
Cc1cccc(NC(=O)c2sc3nc4c(cc3c2N)CCCC4)c1 | 17.3% | 12.7% | 52.1% | 64.9% | 71.7% | 44% | 54.6 | – | 11.1% | – | 50.8% | -22.9% (active) | 36% | 11.3% | 22.3% | 70.6% | 22.9% | –
O=[N+]([O-])c1c(S(=O)(=O)O)cc2cc(S(=O)(=O)O)ccc2c1[N+](=O)[O-] | 103% | 109% | 114% | 97.2% | 114% | 122% | 103 | 98.7% | 102% | 109% | 104% | 105% | 105% | 97.7% | 98.2% | 99.2% | 91.5% | –
CCC1CCc2nc3sc(C(=O)Nc4ccccc4C)c(N)c3cc2C1 (centres undefined) | 12.8% | 3.92% (active) | 57.3% | 76.5% | 89% | 44.8% | 65.3 | 49.4% | 18.4% | 63.6% | 74.7% | -38.4% (active) | 26.9% | 15.2% | 25.5% | 62.2% | 29.6% | –
COc1cc(C2C=C(C)N=C3SC=CN32)cc(OC)c1OC (centres undefined) | 106% | 113% | 103% | 109% | 108% | 112% | 111 | 103% | 110% | 98.8% | 106% | 98.6% | 111% | 93.3% | 101% | 106% | 111% | –
C=C1C(=O)O[C@H]2[C@H](O)[C@@H](C)CCC/C(C)=C/CC[C@@]3(C)O[C@@H]3C[C@@H]12 | 94.3% | 99.8% | 88.7% | 95.8% | 103% | 96.8% | – | – | 97.6% | 97.2% | – | 94.4% | 79.9% | 69.1% | 74.3% | – | 119% | 72.6%
COC1=CC(c2ccc[nH]2)=N/C1=C\c1[nH]c(C)c(C(=O)CCCCC(=O)NCc2ccccc2)c1C | 91% | 65.6% | 31.5% | 47.3% | 50.8% | 83.3% | – | 72% | 42% | 50.5% | 21.5% | -20% (active) | -96.7% (active) | -100% (active) | -83.1% (active) | 57.8% | -25.2% (active) | -5.91% (active)
O=C(N/N=C/c1c(Cl)cccc1Cl)c1ccccc1Nc1ccnc(C(F)(F)F)c1 | 103% | 89.7% | 64.8% | 97.8% | 63.9% | 76.9% | – | 82.7% | 67.6% | 51.8% | – | 82.9% | 86.3% | 46% | 64.9% | 71.5% | 74.7% | 110%
O=C(CCCn1c(=O)c2sc3ccccc3c2n2nnc(-c3ccccc3)c12)NCCc1cnc[nH]1 | 84.2% | 62.5% | -28.5% (active) | -78.9% (active) | -54.5% (active) | 75.3% | – | 90.6% | – | 4.62% (active) | 32.3% | -49.9% (active) | -11.1% (active) | -47.4% (active) | -86.6% (active) | -42.6% (active) | -7.92% (active) | -47.6% (active)
C=C1C(=O)O[C@H]2[C@H]1CC/C(COC(=O)NCc1cc(OC)cc(OC)c1)=C\CC[C@@]1(C)O[C@@H]21 | 3.61% (active) | 5.14% (active) | -9.79% (active) | 18.1% | 9.29% (active) | 81.7% | – | 37.1% | – | -8.17% (active) | -5.77% (active) | -29.1% (active) | -50.5% (active) | 0.19% (active) | -60.4% (active) | 63.8% | 45.1% | -76.8% (active)
COc1ccc(/C=C/C(=O)/C=C/c2cc3ccc(Cl)cc3[nH]c2=O)cc1 | -0.34% (active) | 19.9% | 81.4% | 108% | 92.9% | 91% | – | – | 103% | 67.3% | 75.6% | 81.5% | 66.1% | 25.2% | -50.8% (active) | – | 72.5% | 75.4%
CC(=O)/C=C/c1cc2cc(Cl)ccc2[nH]c1=O | 5.65% (active) | 54.5% | 92.2% | 95.3% | 90.5% | 88.7% | – | 89.7% | 100% | 50% | 65.5% | 94.2% | 80.4% | 30.5% | 48.1% | – | 60% | 84.7%
O=C(CCCn1c2c(sc3ccccc32)c(=O)n2nnc(-c3ccccc3)c12)NCCc1cnc[nH]1 | 55.2% | -4.25% (active) | -50.6% (active) | -82.1% (active) | -92.5% (active) | 5.51% (active) | – | 23.4% | 21.2% | -25.4% (active) | 72.2% | -95.1% (active) | -84.5% (active) | -100% (active) | -100% (active) | 25.7% | -63% (active) | –
